The text below walks through data of PubChem BioAssay AID745 (Emory University Molecular Libraries Screening Center, 2007).

SMILES strings stand for the structures. Out of some 33,000 compounds screened, about 40 (0.1%) were called active. Shown is part of a subset that was picked to be rich in actives. Unmarked numbers belong to inactive results. Rule as the data show it: active = z-score below about -3; inactive = the rest.

The nature of this experiment: inhibitors of measles virus growth in cells, primary screen, measles RdRp inhibitor project, cell-based, single point, HTS (AID 745). Conditions: infected Vero cells, GFP fluorescence, 64 h; stronger effect = lower value.
As to `COc1nc(SC)nnc1C`, the z-score was -5.82 (active).

For `CCOc1ccccc1N(C)C(=O)C1c2cc(OC)c(OC)cc2C(=O)N(C)C1c1cccnc1` (configuration not stated), the z-score is 1.17.

Consider `Cc1ccc(C(=O)Nc2ccc(Br)cn2)cc1C`, for which the z-score was -0.15.

Consider `CCOC(=O)c1c(O)cc2ccccc2c1O`, for which the z-score is 0.14.

With `O=C(Cc1c(C(=O)O)[nH]c2ccc(Cl)cc12)NCc1ccc2c(c1)OCO2`, the z-score was 1.5.

On to `CC(C)(C)c1nnc(Nc2ccc3c(c2)OCO3)[nH]c1=O`, for which the z-score is -0.67.

As to `CCn1cc(C(=O)Nc2cc(Cl)ccc2OC)c(=O)c2ccc(C)nc21`, the z-score was 0.75.

As to `O=C(O)COc1ccc(-c2cc(C(=O)O)c3cc(Br)ccc3n2)cc1`, the z-score is 0.41.

Consider `CN(C(=O)CCn1c(=S)oc2ccccc21)C1CCCCC1`, for which the z-score was -2.69.

As for `CCOc1ccccc1NC(=O)c1sc2ncnc(N3CCCCC3C)c2c1C` (configuration not stated), the z-score was 1.12.

With `CCOc1ccc(-c2cc(C(=O)N3CCN(Cc4ccc5c(c4)OCO5)CC3)c3ccccc3n2)cc1`, the z-score is 0.33.

As to `Cc1ccc(C(=O)CC2(O)C(=O)N(C(C)C)c3ccccc32)c(C)c1` (configuration not stated), the z-score was -0.29.

Consider `CC(=O)NC1=NN(C(C)=O)C(c2ccc3c(c2)OCO3)S1` (configuration not stated), for which the z-score was -0.09.

Consider `O=[N+]([O-])c1ccc(N2CCCCCC2)c(S(=O)(=O)N2CCOCC2)c1`, for which the z-score is -0.01.

Consider `COc1ccc(OC)c(C=Nc2oc(-c3ccccc3)c(-c3ccccc3)c2C#N)c1`, for which the z-score is -1.

Take `CC(C)c1ccc(NC(=O)c2ccc(NC3CCCC(C)C3C)c([N+](=O)[O-])c2)cc1` (configuration not stated): the z-score was -0.26.

On to `C=CCOC(=O)C1=C(C)N=C2SCCC(=O)N2C1c1ccc(Br)cc1` (configuration not stated), for which the z-score was -1.08.

As to `CCN(CC)C(=O)C1c2cc(OC)c(OC)cc2C(=O)N(C)C1c1ccc(SC)cc1` (configuration not stated), the z-score is 0.35.

With `Cc1ccc(-n2nc3c(c2NC(=O)c2ccccc2F)CS(=O)(=O)C3)c(C)c1`, the z-score is -0.44.

As for `Cc1ccc(-c2nnn(CC(=O)Nc3ccc(OC(F)(F)F)cc3)n2)cc1`, the z-score was 0.34.

For `CCNS(=O)(=O)c1cc(-c2nnc(Nc3cccc(C(F)(F)F)c3)c3ccccc23)ccc1C`, the z-score is -0.06.

With `COc1ccc(C2/C(=C(\O)c3ccccc3)C(=O)C(=O)N2CO)cc1` (configuration not stated), the z-score was -0.38.

For the compound `COc1ccc(C2C(C(=O)Nc3ccc(Br)cc3C)c3ccccc3C(=O)N2C)cc1` (configuration not stated), the z-score was -0.56.

Take `COc1ccc(-c2c(C(F)(F)F)oc3cc(O)ccc3c2=O)cc1`: the z-score was 0.21.

Consider `O=C(Nc1ncnc2sc3c(c12)CCCC3)c1ccccc1`, for which the z-score was 0.41.

For `C=CCN1C(=O)c2ccccc2Sc2ccc(C(=O)NCCOC)cc21`, the z-score is 1.28.

For the compound `CC(=O)Nc1cc(C(=O)N(C)CCC#N)ccc1Sc1ccc(Cl)cc1`, the z-score is -1.08.

Consider `COc1ccc(-n2cnc3cc(C(=O)NC4CCCC4)ccc32)cc1`, for which the z-score is -0.86.

For `CCC(C)NC(=O)C1(C)CCC(=O)N1CCN1CCCCCC1` (configuration not stated), the z-score is -0.27.

For the compound `O=C1NCCCCC1Nc1ccc(N2C(=O)CCCC2=O)cc1[N+](=O)[O-]` (configuration not stated), the z-score is -1.9.

For `CCC(NS(=O)(=O)c1ccc(Oc2ccc([N+](=O)[O-])cc2)cc1)C12CC3CC(CC(C3)C1)C2` (configuration not stated), the z-score was -1.36.

With `CCOC(=O)Cc1nnc(NC(=O)c2ccc([N+](=O)[O-])cc2)s1`, the z-score was -0.27.

Turning to `CC1=C(C(=O)N2CCOCC2)C(c2cccc(Cl)c2)C2=C(CCCC2=O)N1` (configuration not stated), the z-score was 0.7.

Take `CC(=O)c1cccc(N2C(=O)c3ccc(C(=O)OCC(=O)c4cccc([N+](=O)[O-])c4)cc3C2=O)c1`: the z-score was -0.12.

With `Cc1cccc(C(=O)Nc2ccc(-c3nc4cc(C(C)(C)C)ccc4o3)cc2)c1`, the z-score was -0.77.

On to `O=C(NCc1ccccc1)c1ccc2c(=O)n(-c3ccccc3)c(=S)[nH]c2c1`, for which the z-score is 0.39.

For the compound `O=C1COc2ccc(Cl)cc2N1`, the z-score is 0.06.

`COc1cccc(NC(=O)Cn2cc(C(=O)C(F)(F)F)c3ccccc32)c1`: the z-score was -0.44.

`O=C(Nc1ccc(Cl)cn1)c1ccc(-c2ccc(Cl)cc2)o1`: the z-score was -0.31.

`Cc1ccc(-c2cc3nc(C)cc(C(F)(F)F)n3n2)cc1`: the z-score was -0.75.

`Cc1ccc2nsnc2c1S(=O)(=O)Nc1ccc(Br)cc1`: the z-score was -1.76.

Consider `Clc1ccc(-c2ncnn2-c2cccc(Cl)c2)cc1`, for which the z-score is -0.25.

On to `O=C1C2C3c4ccccc4C(C(=O)O)(c4ccccc43)C2C(=O)N1c1ccccc1Cl` (configuration not stated), for which the z-score was -0.65.

Turning to `Cc1ccc(Cl)cc1N1CCN(C(=O)CCCn2c(=S)[nH]c3cc4c(cc3c2=O)OCO4)CC1`, the z-score was 1.87.

For `Cc1cc(N2C(=O)c3ccccc3C2=O)ccc1Br`, the z-score was -1.04.

Take `CCOc1ccc(N=C2NC(=O)C(CC(=O)Nc3ccc(Br)cc3)S2)cc1` (configuration not stated): the z-score was -0.81.

With `CCOCCOC(=O)C1=C(C)NC(=O)NC1c1cccc([N+](=O)[O-])c1` (configuration not stated), the z-score was 4.15.

`Cc1ccc(S(=O)(=O)N2N=C(c3ccccc3)CC2c2ccccc2Cl)cc1` (configuration not stated): the z-score was 0.52.

Regarding `CCOC(=O)c1c(C)oc2ccc(N(C(=O)c3ccccc3Cl)S(=O)(=O)c3cccc([N+](=O)[O-])c3)cc12`, the z-score is -0.28.

On to `Cc1cc(C)cc(-n2nc3c(c2NC(=O)CCCCl)CSC3)c1`, for which the z-score was -0.91.

On to `Cc1cccc(NC(=O)c2ccc(F)c(S(=O)(=O)N3CC(C)CC(C)C3)c2)c1` (configuration not stated), for which the z-score is -0.97.

For `Cc1ccc(S(=O)(=O)C2(C(=O)N(C)Cc3ccccc3)CC2)cc1`, the z-score was 0.74.

With `CC(C)Sc1oc(-c2ccc(F)cc2)nc1S(=O)(=O)c1ccc(Cl)cc1`, the z-score is -1.46.

As to `O=C(N1CCCc2ccccc21)C12CC3CC(CC(C3)C1)C2`, the z-score is -0.74.

Regarding `Nc1nnc2c(n1)-c1ccccc1C2=O`, the z-score is 0.84.

On to `O=C(Nc1c2c(nn1-c1ccc(F)cc1)CS(=O)(=O)C2)c1ccccc1Cl`, for which the z-score is -1.44.

Turning to `Cc1ccccc1NCc1cccc([N+](=O)[O-])c1`, the z-score is 0.03.

`COc1cccc(OC)c1C(=O)Oc1cccc2ccc(C)nc12`: the z-score is -0.39.

Turning to `O=C(COC(=O)c1ccc(N2C(=O)c3ccccc3C2=O)cc1)c1ccc(Cl)cc1`, the z-score was -1.36.

Take `O=S(=O)(c1ccccc1)N1CCN(C2CC3CCC2C3)CC1` (configuration not stated): the z-score was -0.28.

`O=S1(=O)N=C(N2CCCCC2)c2ccccc21`: the z-score is 2.63.

For `COc1ccc(-c2cc(C(=O)Nc3sc4c(c3C(N)=O)CCCC4)no2)cc1`, the z-score is 0.31.

As to `COc1ccc2nc(SCc3ccc(Cl)cc3)[nH]c2c1`, the z-score was 0.1.

As to `Cc1nn(C)c(C)c1S(=O)(=O)Nc1ccc(C(C)C)cc1`, the z-score is -0.07.

Consider `CC(=O)N1CCc2cc(S(=O)(=O)CCC(=O)Nc3ccc(C(F)(F)F)cc3)ccc21`, for which the z-score was -0.69.

Regarding `Cc1ccc(C)c(OCCc2c(C)n[nH]c2C)c1`, the z-score was 0.

`N=C1N=C(N)C(Cc2ccccc2)S1` (configuration not stated): the z-score was -0.59.

Turning to `COc1ccc(NC(=O)CN(c2cc(C(F)(F)F)ccc2Cl)S(=O)(=O)c2ccccc2)cc1`, the z-score is -0.33.

Turning to `COc1cc(NC(=O)c2cc(-c3ccc(Cl)cc3)on2)c(OC)cc1Cl`, the z-score is -0.12.

Turning to `COc1ccc(NC(=O)CN2C(=O)C3C4CCC(C4)C3C2=O)cc1` (configuration not stated), the z-score was 0.52.

Take `O=C1CCCc2oc3c(cc(NS(=O)(=O)c4ccc(Cl)cc4)c4ccccc43)c21`: the z-score is -0.4.

In the case of `CCCCc1ccc(C(=O)Nc2ccc3nc(N4CCN(C)CC4)cc(C)c3c2)cc1`, the z-score is -0.21.

In the case of `CC1Cc2nc(SCC(=O)Nc3cccc(Cl)c3)n(C)c(=O)c2S1` (configuration not stated), the z-score is 0.

`CCCc1n(CC(O)COc2cccc(Cl)c2)c2ccccc2[n+]1C` (configuration not stated): the z-score was 0.55.

Consider `C=CCOc1ccc(NC(=O)C(=O)NC(C)c2ccccc2)cc1` (configuration not stated), for which the z-score is 0.77.

As for `CC1=C(C(=O)OCC(C)C)C(c2ccc(OCc3ccccc3)cc2)N2C(=O)CCSC2=N1` (configuration not stated), the z-score is -0.14.

Consider `COc1ccc2c(c1)c(C(=O)CNc1nc(C)c(C)s1)c(C)n2C`, for which the z-score is -1.

For `CC1CCC(NS(=O)(=O)c2ccc3c(c2)oc(=O)n3C)CC1` (configuration not stated), the z-score is -0.87.

As to `CC1CC(C)(C)NC(=S)N1CCC(=O)Nc1ccc(OC(F)(F)F)cc1` (configuration not stated), the z-score was -0.78.

On to `Cc1ccc(NCc2ccccc2CO)cc1`, for which the z-score is -0.53.

With `COc1ccc(OC)c2[nH]c(=O)c(CCNC(=O)c3ccccc3I)cc12`, the z-score was -0.19.

As to `Cc1ccc(S(=O)(=O)n2nc(OC(=O)c3ccc(F)cc3)cc2N)cc1`, the z-score is -1.65.

Turning to `COC(=O)c1ccc(Sc2ccc(C)cc2)c([N+](=O)[O-])c1`, the z-score is 0.34.

With `Cc1ccccc1C(=O)Nc1cccc(F)c1`, the z-score was 1.39.

Take `CC(C)CC(=O)N1CCN(Cc2cccc(Cl)c2)CC1`: the z-score is -4 (active).

As for `Cc1ccc(CNC(=O)CCSCc2cccc(Cl)c2)cc1`, the z-score is -0.79.

`CCC(=O)Nc1cccc(-c2nc3ncccc3o2)c1`: the z-score is 0.77.

Regarding `COC(=O)Cn1c(=O)n(-c2ccccc2)c(=O)n1CC(=O)OC`, the z-score is 1.19.

`COC(=O)c1c(NC(=O)Cn2cnc([N+](=O)[O-])n2)sc2c1CCCC2`: the z-score is -0.06.

Regarding `Cc1ccc(Sc2c(C)nn(C(C)(C)C)c2OC(=O)C2CCCC2)cc1`, the z-score is -0.01.

As for `COCCNC(=O)c1ccc(N2CC3CC(C2)c2cccc(=O)n2C3)c(NC(=O)c2cc3ccccc3oc2=O)c1` (configuration not stated), the z-score was 0.89.

With `CCOC(=O)C1CCN(c2nc(-c3cccc(C)c3)nc3ccccc23)CC1`, the z-score was -0.19.

Consider `CCN1CCN(c2cc(C)c3cc(NC(=O)CCC4CCCC4)ccc3n2)CC1`, for which the z-score was -0.38.

Turning to `Cc1ccccc1CSC1=NCCN1C(=O)C12CC3CC(CC(C3)C1)C2`, the z-score is -0.58.

For `COc1ccc(NC(=O)Cn2c(=O)n(CCc3ccccc3)c(=O)c3c(C)c(C)sc32)cc1`, the z-score was 2.83.

Take `CCCC12CN3CC(C)(CN(C1)C3c1ccccc1Cl)C2=O` (configuration not stated): the z-score was -0.48.

As to `N#Cc1c(NC(=O)CCCC(=O)O)sc2c1CCCC2`, the z-score was -0.15.

Take `O=C(Nc1ccccc1-c1nc2ccccc2s1)c1ccc(S(=O)(=O)N2CCCCCC2)cc1`: the z-score is 0.69.

Turning to `COc1ccccc1-n1c(C)nc2cc(C(=O)NCc3cccnc3)ccc21`, the z-score is 1.95.

For `CCOP(=O)(Cc1cc(C(C)(C)C)c(O)c(C(C)(C)C)c1)OCC`, the z-score is -1.02.

Regarding `COc1cc(C2NC(=O)N(C)C(C)=C2C(=O)OCCc2ccccc2)cc(Br)c1O` (configuration not stated), the z-score is -0.63.

As for `Cc1cccc(NC(=O)c2c(NC(=O)c3ccncc3)sc3c2CCC(C(C)(C)C)C3)c1` (configuration not stated), the z-score is -0.43.

Turning to `CSCCC1(C(=O)O)NC(c2cc(I)ccc2O)C2C(=O)N(Cc3ccccc3)C(=O)C21` (configuration not stated), the z-score is -0.74.

Turning to `O=P(Cc1cccc(CP(=O)(c2ccccc2)c2ccccc2)n1)(c1ccccc1)c1ccccc1`, the z-score is -1.8.

On to `COc1ccc(OC)c(NC(=O)c2c(NCc3ccc(C)o3)sc3c2CCC3)c1`, for which the z-score is -1.95.

In the case of `CCCCN(C)Cc1c(O)ccc2c(=O)c(Oc3ccc(CC)cc3)c(C(F)(F)F)oc12`, the z-score was -0.69.

Regarding `O=C(c1oc(=O)c2ccccc2c1-c1ccccc1)N1CCc2ccccc21`, the z-score was 0.81.

On to `COC(=O)c1c(NC(=O)c2ccc(S(=O)(=O)N3CC(C)CC(C)C3)cc2)sc2c1CC(C)(C)NC2(C)C` (configuration not stated), for which the z-score was -0.34.

Regarding `NS(=O)(=O)c1ccc(CCNC(=O)c2ccc3c(=O)n(Cc4ccco4)c(=S)[nH]c3c2)cc1`, the z-score was 0.48.

Regarding `Cc1cccc(NC(N)=Nc2nc(CSc3ccc(Cl)cc3)cc(=O)[nH]2)c1`, the z-score is 0.03.

As for `CC(C)c1ccccc1NC(=O)c1ccccc1`, the z-score was 0.08.

As for `Cc1cc(C)cc(NC(=O)CCCn2c(=S)[nH]c3ccccc3c2=O)c1`, the z-score is -1.99.
